Shown is part of a subset that was picked to be rich in hits.
RE007 growth inh = less growth of the S. pombe RE007 Vpr strain; S. pombe RE007 Vpr strain, BacTiter-Glo ATP luminescence, 24 h; Potency, µM (top dose mostly 92.2 µM), usual class: inhibitors; 0.21% of 360,000 active; active = well fitted falling curve with a large enough effect; inconclusive = small, poorly fitted or top-dose-only effect; inactive = no such curve, though single readings can be large or run the other way; also: nearly all actives have a fitted effect of over 50% in size
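Fission yeast strain RE007, carrying one chromosomally integrated HIV-1 vpr copy, was seeded at OD 0.01 in PMG+AL medium with 23 nL pinned compound. After 24 h at 30 °C and 99% humidity, viability was read by BacTiter-Glo luminescence.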
LmPK inh = inhibitors of Leishmania mexicana pyruvate kinase; purified LmPK, Kinase-Glo ATP luminescence, 1 h; Potency, µM (doses to about 57.5 µM), usual class: inhibitors; 0.37% of 290,000 active
Target sequence (Q27686 whole entry, looked up): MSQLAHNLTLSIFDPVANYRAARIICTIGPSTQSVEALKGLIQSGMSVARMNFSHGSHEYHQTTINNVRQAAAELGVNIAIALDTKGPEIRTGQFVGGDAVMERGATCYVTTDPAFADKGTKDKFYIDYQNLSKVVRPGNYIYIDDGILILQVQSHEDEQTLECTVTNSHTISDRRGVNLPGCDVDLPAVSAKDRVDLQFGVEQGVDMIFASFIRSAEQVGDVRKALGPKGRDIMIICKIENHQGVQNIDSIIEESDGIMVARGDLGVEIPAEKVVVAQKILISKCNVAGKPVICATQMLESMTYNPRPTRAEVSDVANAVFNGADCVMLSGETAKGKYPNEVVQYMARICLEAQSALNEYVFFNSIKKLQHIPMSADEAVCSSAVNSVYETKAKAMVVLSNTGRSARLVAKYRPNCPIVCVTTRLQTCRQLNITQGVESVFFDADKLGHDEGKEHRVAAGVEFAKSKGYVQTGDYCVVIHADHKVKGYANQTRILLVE
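ATP generated from ADP (0.1 mM) and PEP (0.5 mM) by 0.1 nM LmPK over 1 h at room temperature (pH 7.2 imidazole buffer) was detected by coupled luciferase luminescence. Values were normalized to uninhibited and no-enzyme wells.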
Cycloheximide cs = counter-screen for Shiga toxin inhibitors: cycloheximide protein synthesis inhibition | cell reporter, cycloheximide protein synthesis inhibition counterscreen | max response, % | 12% of 300,000 active; in the data active = max response mostly above about 13%, no sharp cut-off; inactive = mostly below about 14%; also: read at 38.3 µM for the half of the compounds with a filed dose
Giardia FBPA inh = Giardia lamblia aldolase inhibition; A8B2U2; purified Giardia FBPA; Potency, µM (series often up to 59.6 µM), hits mostly inhibitors; 0.71% of 290,000 active; also: nearly all actives have a fitted effect of over 55% in size
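40 nM FBPA preincubated 10 min at RT with compound (up to 57.5 uM final), then substrate plus GAPDH/TPI/NAD/arsenate coupling and diaphorase/resazurin added. Fluorescence read after 20 min at RT, 525/598 nm.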
TbPYK inhibitor = blocks Trypanosoma brucei pyruvate kinase; Q57TT1; Potency, µM (doses to about 76.8 µM), hits mostly inhibitors; TbPYK enzyme, Kinase-Glo Plus ATP luminescence, 45 min; 0.12% of 410,000 active; also: nearly all actives have a fitted effect of over 50% in size
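T. brucei PYK with substrate was exposed to pin-transferred compounds across a concentration series, then started with 130 uM ADP (final). After 45 min at room temperature, Kinase-Glo Plus luminescence was read, normalized and curve-fitted.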
Shiga toxin inh = blocks Shiga toxin action in Vero cells | inhibition, % at 38.7 µM | 9.2% of 290,000 active | Vero cells, Shiga toxin protein synthesis inhibition reporter; in the data active = inhibition mostly above about 28%, no sharp cut-off; inactive = mostly below about 43%
Hits are given with their value; [ ] = remark or other dose. Unless noted, calls follow the shape of the dose curve; as a rule, active = well fitted curve in the direction sought with a large enough effect; inconclusive = small, poorly fitted or top-dose-only effect, or another doubt; inactive = no such curve, though single readings can be large; an effect the other way counts as inactive or inconclusive.

How did O=C1CC(c2ccccc2C(F)(F)F)c2c(c3ccccc3[nH]c2=O)O1 (stereo not given) do in these assays?
TbPYK inhibitor: inactive

Results for Cc1ccc(C(=O)c2sc(Nc3ccc(F)cc3)nc2N)c(C)c1 ?
TbPYK inhibitor: inactive

Results for CN(Cc1ccccc1)S(=O)(=O)c1nnc(NC(=O)c2ccccc2Cl)s1 ?
TbPYK inhibitor: inactive

Results for O=C(Nc1ccccc1Cl)C(=O)c1cn(CC(=O)N2CCOCC2)c2ccccc12 ?
RE007 growth inh: inactive; LmPK inh: inactive; Cycloheximide cs: 59; TbPYK inhibitor: inactive; Shiga toxin inh: 46

What do the screens show for `CC1CCC/C(=C\Nc2ccccc2C(=O)O)C1=O` (stereo not given)?
RE007 growth inh: inactive; LmPK inh: inactive; Cycloheximide cs: inactive; Giardia FBPA inh: inactive; TbPYK inhibitor: inactive; Shiga toxin inh: inactive

How did Cc1ccc(S(=O)(=O)N/N=C\c2cn(-c3ccccc3)nc2-c2ccccc2)cc1 do in these assays?
RE007 growth inh: inactive; LmPK inh: inactive; Cycloheximide cs: 19.7; Giardia FBPA inh: inactive; TbPYK inhibitor: inactive; Shiga toxin inh: inactive

How did Cc1ccc(-n2c(=O)c3cccnc3n2CC(=O)Nc2ccc(Br)cc2)cc1C do in these assays?
TbPYK inhibitor: inactive

Results for COc1cccc(NC(=O)NC2(C(F)(F)F)Oc3ccccc3O2)c1 ?
RE007 growth inh: inactive; LmPK inh: inactive; Cycloheximide cs: 44.5; Giardia FBPA inh: inactive; TbPYK inhibitor: inactive; Shiga toxin inh: 65.9

What do the screens show for `CCOc1ccccc1NC(=O)C(=O)Nc1ccc2nc3n(c(=O)c2c1)CCCCC3`?
TbPYK inhibitor: inactive

Results for Cc1cc(Nc2ccccc2O)c2ccccc2n1 ?
RE007 growth inh: inactive; LmPK inh: inactive; Cycloheximide cs: inactive; Giardia FBPA inh: inactive; TbPYK inhibitor: inactive; Shiga toxin inh: inactive

What do the screens show for `COc1ccc(Nc2ccnc3ccccc23)cc1`?
RE007 growth inh: inactive; LmPK inh: inactive; Cycloheximide cs: 18; Giardia FBPA inh: inactive; TbPYK inhibitor: inactive; Shiga toxin inh: inactive

Results for CCCn1nnnc1NC(=O)c1ccc2ccccc2c1 ?
RE007 growth inh: inactive; LmPK inh: inactive; Cycloheximide cs: inactive; Giardia FBPA inh: inactive; TbPYK inhibitor: inactive; Shiga toxin inh: inactive

What do the screens show for `Cc1ccc(NCN2C(=O)c3ccccc3C2=O)cc1Cl`?
RE007 growth inh: inactive; TbPYK inhibitor: inactive

What do the screens show for `O=C(Nc1ccc(N2CCCC2)cc1)c1cc2ccccc2o1`?
RE007 growth inh: inactive; LmPK inh: inactive; Cycloheximide cs: 47; Giardia FBPA inh: inactive; TbPYK inhibitor: inactive; Shiga toxin inh: 65

Results for COc1ccc(S(=O)(=O)Nc2cccc(-c3ccc(N4CCCCCC4)nn3)c2)c(OC)c1 ?
RE007 growth inh: inactive; LmPK inh: inactive; Cycloheximide cs: 53; TbPYK inhibitor: inactive; Shiga toxin inh: 60

Results for COc1ccc(C(=O)NNC(=S)Nc2ccccc2)cc1 ?
RE007 growth inh: inactive; LmPK inh: inactive; Cycloheximide cs: 41; Giardia FBPA inh: inactive; TbPYK inhibitor: inactive; Shiga toxin inh: inactive

Results for Clc1ccc(OCc2nnc(-c3ccccc3Br)o2)cc1 ?
RE007 growth inh: inactive; LmPK inh: inactive; Cycloheximide cs: 12; Giardia FBPA inh: inactive; TbPYK inhibitor: inactive; Shiga toxin inh: inactive

Results for COc1ccc(N2C(N)=C(C#N)C(c3cc(CN4CCOCC4)cs3)C3=C2CCCC3=O)cc1 (stereo not given) ?
TbPYK inhibitor: inactive

Results for CCC(=O)N1C2=C(c3ccccc3[C@@H]1CC(=O)Nc1ccc3ccccc3c1)[C@@H]1C(=O)N(c3ccccc3)C(=O)[C@@H]1[C@H](C)C2 ?
LmPK inh: inactive[11.5 µM]; Giardia FBPA inh: inactive[12.9 µM]

What do the screens show for `COc1ccc(C(=O)Nc2ccccc2C(=O)NC(Cc2ccc(O)cc2)C(=O)NNC(=O)c2ccccc2)cc1` (stereo not given)?
RE007 growth inh: inactive; LmPK inh: inactive; Cycloheximide cs: 19.9; Giardia FBPA inh: inactive; TbPYK inhibitor: inactive; Shiga toxin inh: inactive

What do the screens show for `COC(=O)C/C=C\[C@H](C)[C@H](CO)NS(=O)(=O)c1ccc(C)cc1`?
Giardia FBPA inh: inactive[12.9 µM]

How did O=C(Nc1ccc(S(=O)(=O)NCc2ccco2)cc1)c1ccc2ccccc2n1 do in these assays?
RE007 growth inh: inactive; LmPK inh: inactive; Cycloheximide cs: 88.9; Giardia FBPA inh: inactive; TbPYK inhibitor: inactive; Shiga toxin inh: 50.7

How did Cc1ccc(NC(=S)Nc2ccccn2)c(C)c1 do in these assays?
RE007 growth inh: inactive; LmPK inh: inactive; Cycloheximide cs: 48; Giardia FBPA inh: inactive; TbPYK inhibitor: inactive; Shiga toxin inh: 82

What do the screens show for `COc1ccc(/C=C(\C#N)C(=O)OCC(=O)Nc2ccc(-c3nc4ccc(C)cc4s3)cc2)cc1`?
RE007 growth inh: inactive; LmPK inh: inactive; Cycloheximide cs: 28; Giardia FBPA inh: inactive; TbPYK inhibitor: inactive; Shiga toxin inh: 123

Results for Oc1ccc(-c2cn3ccccc3n2)cc1 ?
RE007 growth inh: inactive; LmPK inh: 22µM; Cycloheximide cs: 23; Giardia FBPA inh: inactive; TbPYK inhibitor: inactive; Shiga toxin inh: inactive

What do the screens show for `COc1ccccc1/C=C/C=N/Nc1cccc(C(=O)O)c1`?
RE007 growth inh: inactive; LmPK inh: inactive; Cycloheximide cs: 41.6; Giardia FBPA inh: inactive; TbPYK inhibitor: inactive; Shiga toxin inh: 131.8

Results for O=C(CSCc1ccccc1F)NCc1ccc(F)cc1 ?
RE007 growth inh: inactive; LmPK inh: inactive[11.5 µM]; Cycloheximide cs: 43; Giardia FBPA inh: inactive; TbPYK inhibitor: inactive; Shiga toxin inh: inactive

Results for CCSc1nc(=O)n(-c2ccccc2)c(C)c1C(C)=O ?
RE007 growth inh: inactive; LmPK inh: inactive; Cycloheximide cs: 16; Giardia FBPA inh: inactive; TbPYK inhibitor: inactive; Shiga toxin inh: 33

What do the screens show for `Cc1ccc(/C=C/C(=O)NCCc2ccccc2)o1`?
RE007 growth inh: inactive; LmPK inh: inactive; Cycloheximide cs: 40; Giardia FBPA inh: inactive; TbPYK inhibitor: inconclusive; Shiga toxin inh: 77

Results for Cc1ccc(OCCC(=O)OCC(=O)Nc2ccc(F)cc2)cc1 ?
RE007 growth inh: inactive; TbPYK inhibitor: inactive

What do the screens show for `Cc1cccc(/C=N/Nc2nncc3ccccc23)c1`?
RE007 growth inh: inconclusive; LmPK inh: inconclusive; Cycloheximide cs: 24; Giardia FBPA inh: inactive; TbPYK inhibitor: inactive; Shiga toxin inh: 47

What do the screens show for `COc1ccc(CNc2ncnc3c2[nH]c2ccccc23)cc1`?
RE007 growth inh: inactive; LmPK inh: inactive; Cycloheximide cs: inactive; Giardia FBPA inh: inactive; TbPYK inhibitor: inconclusive; Shiga toxin inh: inactive

Results for COc1ncc2nc(-c3ccc(Cl)cc3)c(=O)n(Cc3cccs3)c2n1 ?
Giardia FBPA inh: inactive

Results for Cc1cc(Nc2ccccc2)nn1C(=O)c1ccc(Cl)cc1 ?
RE007 growth inh: inactive; LmPK inh: inactive; Cycloheximide cs: 49.1; Giardia FBPA inh: inactive; TbPYK inhibitor: inactive; Shiga toxin inh: 156.1

How did COc1ccc(C=NNC(=S)NN=Cc2ccc(OC)c(OC)c2)cc1OC do in these assays?
RE007 growth inh: inactive; TbPYK inhibitor: inactive
